Source: PubChem BioAssay (EPA / NIEHS)
Calls of active or inactive are those of the source. The calls were made as follows: active = hit-call score of the fitted dose curve at least 0.9, where 1 is the maximum; inactive = score below 0.9. Peptide text beside a SMILES is read from it.

Experiments:
[1] = ATG_GLI_CIS: Attagene CIS-FACTORIAL HepG2 Assay for human Zinc Finger Protein GLI1 (AID 2282945); settings: HepG2, Attagene cis-factorial reporter mRNA, GLI element; actives raise or lower the signal
In short: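 Bidirectional curve fits relative to DMSO, using reporter mRNA levels from RT-PCR plus capillary electrophoresis. Cells were HepG2 transiently carrying cis-regulated reporter constructs, harvested 24 h after dosing.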

[2] = target: Bile acid receptor (Homo sapiens) (UniProt Q96RI1); assay: ATG_IR1_CIS: Attagene CIS-FACTORIAL HepG2 Assay for human Nuclear Receptor Subfamily 1 Group H Member 4 (NR1H4), IR1 submotif (AID 2282946); settings: IR1 reporter transcription, actives raise or lower the signal
Sequence of Bile acid receptor (Homo sapiens) (Q96RI1 whole entry, looked up): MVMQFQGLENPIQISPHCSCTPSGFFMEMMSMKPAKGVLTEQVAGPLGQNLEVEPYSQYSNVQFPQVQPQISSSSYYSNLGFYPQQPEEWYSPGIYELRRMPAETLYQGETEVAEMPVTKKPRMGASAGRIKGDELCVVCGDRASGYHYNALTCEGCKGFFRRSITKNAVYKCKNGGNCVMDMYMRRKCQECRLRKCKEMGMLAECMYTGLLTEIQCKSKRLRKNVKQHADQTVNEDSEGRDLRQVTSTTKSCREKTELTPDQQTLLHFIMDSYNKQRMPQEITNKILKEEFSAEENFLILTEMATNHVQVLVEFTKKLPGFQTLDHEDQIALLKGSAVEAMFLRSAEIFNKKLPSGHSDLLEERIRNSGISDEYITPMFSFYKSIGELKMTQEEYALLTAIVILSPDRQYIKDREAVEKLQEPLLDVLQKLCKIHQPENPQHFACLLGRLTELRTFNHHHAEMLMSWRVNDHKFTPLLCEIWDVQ
In short: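 HepG2 cells transiently transfected with multiplexed cis-element reporter units read endogenous transcription factor activity. After 24 h compound exposure, reporter mRNA was quantified by RT-PCR, fluorescent labelling, HpaI digestion and capillary electrophoresis; bidirectional fitting versus DMSO baseline.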

[3] = ATG_GRE_CIS: Attagene CIS-FACTORIAL HepG2 Assay for human Glucocorticoid Response Elements (GRE) (AID 2282947); settings: HepG2 GRE cis-reporter, Attagene multiplex mRNA; actives raise or lower the signal
In short: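 Reporter transcripts read by RT-PCR with capillary electrophoresis fluorescence after a 24 h chemical exposure of HepG2 cells transiently transfected with multiple cis-element reporter units. Gain or loss fitted against DMSO.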

[4] = ATG_ISRE_CIS: Attagene CIS-FACTORIAL HepG2 Assay for human Interferon Regulatory Factor 1 (IRF1) binding to an Interferon-Stimulated Response Element (ISRE) (AID 2282948); settings: HepG2 ISRE cis-reporter (Attagene), mRNA transcription readout; actives raise or lower the signal
In short: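 Read-out: fluorescent RT-PCR products resolved by capillary electrophoresis, reporting endogenous transcription factor activity via ISRE-driven reporter mRNA in transfected HepG2 cells dosed for 24 h; gain or loss fitted relative to DMSO.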

[5] = ATG_M_32_CIS: Attagene CIS-FACTORIAL HepG2 Assay for M32 Transcription Factor (Internal Marker) (AID 2282949); settings: HepG2 Attagene cis-factorial M32 reporter, mRNA; actives raise or lower the signal;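 also: background control marker of the multiplexed CIS panel rather than a real target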
In short: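 HepG2 human liver cells transiently transfected with cis-promoter-driven multiple reporter transcription units, dosed 24 h. Reporter mRNA quantified by RT-PCR, FAM-labelled primer extension, HpaI digest and capillary electrophoresis; bidirectional fit versus DMSO baseline.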

[6] = ATG_M_06_CIS: Attagene CIS-FACTORIAL HepG2 Assay for M06 Transcription Factor (Internal Marker) (AID 2282950); settings: HepG2 Attagene CIS-FACTORIAL M06 internal marker reporter; actives raise or lower the signal
In short: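 Serves as a background control readout. Transfected HepG2 exposed to compounds for 24 h, then reporter transcripts quantified by fluorescent RT-PCR and capillary electrophoresis. Both directions fitted against DMSO baseline.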

[7] = target: Hypoxia-inducible factor 1-alpha (Homo sapiens) (UniProt Q16665); assay: ATG_HIF1a_CIS: Attagene CIS-FACTORIAL HepG2 Assay for human Hypoxia Inducible Factor 1 (HIF1A) (AID 2282951); settings: HepG2 Attagene cis-factorial HIF1a reporter transcription; actives raise or lower the signal
Sequence of Hypoxia-inducible factor 1-alpha (Homo sapiens) (Q16665 whole entry, looked up, the tested form may be a part): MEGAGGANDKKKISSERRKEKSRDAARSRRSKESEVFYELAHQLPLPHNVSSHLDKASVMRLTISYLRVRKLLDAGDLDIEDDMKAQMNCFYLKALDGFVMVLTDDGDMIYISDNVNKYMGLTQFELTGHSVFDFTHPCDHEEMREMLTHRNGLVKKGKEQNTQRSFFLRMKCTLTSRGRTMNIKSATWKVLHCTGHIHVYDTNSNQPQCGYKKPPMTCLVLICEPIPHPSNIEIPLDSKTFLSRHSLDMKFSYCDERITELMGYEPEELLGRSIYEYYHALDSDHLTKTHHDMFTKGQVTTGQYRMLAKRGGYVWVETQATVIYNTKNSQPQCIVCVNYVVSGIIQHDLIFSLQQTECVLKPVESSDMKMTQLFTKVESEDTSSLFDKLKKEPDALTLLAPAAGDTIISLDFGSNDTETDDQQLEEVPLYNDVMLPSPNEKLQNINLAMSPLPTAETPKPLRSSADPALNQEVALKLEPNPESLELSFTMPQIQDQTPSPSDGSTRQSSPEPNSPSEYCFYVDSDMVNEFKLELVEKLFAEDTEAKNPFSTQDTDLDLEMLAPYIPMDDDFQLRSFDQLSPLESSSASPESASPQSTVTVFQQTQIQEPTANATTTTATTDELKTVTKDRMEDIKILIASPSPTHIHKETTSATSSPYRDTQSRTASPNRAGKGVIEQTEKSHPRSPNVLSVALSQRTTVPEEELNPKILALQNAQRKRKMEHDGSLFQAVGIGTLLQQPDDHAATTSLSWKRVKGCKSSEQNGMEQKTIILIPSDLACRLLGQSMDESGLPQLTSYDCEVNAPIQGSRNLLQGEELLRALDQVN
In short: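 Transient MRTU transfection of human HepG2 liver cells, 24 h compound treatment, then total RNA isolation, oligo(dT) reverse transcription, PCR amplification, fluorescent labelling and capillary electrophoresis of reporter fragments. Gain or loss relative to DMSO.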

[8] = target: Hepatocyte nuclear factor 6 (Homo sapiens) (UniProt Q9UBC0); assay: ATG_HNF6_CIS: Attagene CIS-FACTORIAL HepG2 Assay for human Hepatocyte Nuclear Factor 6 (HNF6) (AID 2282952); settings: HepG2 Attagene cis-factorial HNF6 reporter transcription; actives raise or lower the signal
Sequence of Hepatocyte nuclear factor 6 (Homo sapiens) (Q9UBC0 whole entry, looked up, the tested form may be a part): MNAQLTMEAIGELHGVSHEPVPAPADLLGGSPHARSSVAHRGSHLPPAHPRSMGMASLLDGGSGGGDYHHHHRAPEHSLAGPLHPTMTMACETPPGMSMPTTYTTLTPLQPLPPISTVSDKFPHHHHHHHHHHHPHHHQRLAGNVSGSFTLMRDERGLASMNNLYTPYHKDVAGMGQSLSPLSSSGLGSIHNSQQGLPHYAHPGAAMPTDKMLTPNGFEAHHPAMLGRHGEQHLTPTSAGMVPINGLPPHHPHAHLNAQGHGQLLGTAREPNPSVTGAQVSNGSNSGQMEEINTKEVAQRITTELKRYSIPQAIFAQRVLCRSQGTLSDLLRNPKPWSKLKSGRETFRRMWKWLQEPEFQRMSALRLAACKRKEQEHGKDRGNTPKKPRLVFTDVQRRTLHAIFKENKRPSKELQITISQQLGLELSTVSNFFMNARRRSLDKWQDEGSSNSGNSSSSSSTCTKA
In short: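 Readout: fluorescent reporter-transcript fragments resolved by capillary electrophoresis after RT-PCR, reflecting endogenous factor activity in transfected HepG2. Exposure 24 h. Gain or loss of signal fitted bidirectionally against DMSO.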

[9] = target: Heat shock factor protein 1 (Homo sapiens) (UniProt Q00613); assay: ATG_HSE_CIS: Attagene CIS-FACTORIAL HepG2 Assay for human Heat Shock Transcription Factor 1 (HSE) (AID 2282953); settings: HepG2 HSE cis-reporter, Attagene RNA transcription; actives raise or lower the signal
Sequence of Heat shock factor protein 1 (Homo sapiens) (Q00613 whole entry, looked up): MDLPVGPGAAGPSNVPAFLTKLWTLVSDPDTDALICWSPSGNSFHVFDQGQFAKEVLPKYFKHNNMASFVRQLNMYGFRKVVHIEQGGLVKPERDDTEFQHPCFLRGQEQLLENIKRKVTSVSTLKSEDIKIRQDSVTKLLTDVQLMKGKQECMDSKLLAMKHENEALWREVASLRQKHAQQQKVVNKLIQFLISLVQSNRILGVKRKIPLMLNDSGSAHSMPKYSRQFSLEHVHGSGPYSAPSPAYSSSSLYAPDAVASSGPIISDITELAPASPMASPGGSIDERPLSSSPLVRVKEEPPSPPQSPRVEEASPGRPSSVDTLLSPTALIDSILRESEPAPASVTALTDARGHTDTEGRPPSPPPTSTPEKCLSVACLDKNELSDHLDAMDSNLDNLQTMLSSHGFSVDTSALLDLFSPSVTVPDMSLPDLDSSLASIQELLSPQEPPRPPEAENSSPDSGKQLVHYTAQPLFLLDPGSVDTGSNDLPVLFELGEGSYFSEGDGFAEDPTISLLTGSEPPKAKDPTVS
In short: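 Endogenous transcription factor activity in transiently transfected HepG2, read as reporter mRNA by RT-PCR with fluorescent capillary electrophoresis after 24 h. Gain or loss of signal fitted versus DMSO baseline.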

[10] = ATG_MRE_CIS: Attagene CIS-FACTORIAL HepG2 Assay for human Metal Responsive Element (MRE) (AID 2282954); settings: HepG2 MRE cis-reporter transcription, Attagene multiplex; actives raise or lower the signal
In short: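 Endogenous MRE-dependent transcription read as reporter mRNA in transiently transfected human HepG2 cells at 24 h. RNA reverse-transcribed, PCR-amplified, labelled and resolved by capillary electrophoresis; gain or loss relative to DMSO.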

[11] = target: Paired box protein Pax-6 (Homo sapiens) (UniProt P26367); assay: ATG_Pax6_CIS: Attagene CIS-FACTORIAL HepG2 Assay for human Paired Box 6 (PAX6) (AID 2282956); settings: HepG2 CIS-FACTORIAL PAX6 reporter transcription, RNA readout; actives raise or lower the signal
Sequence of Paired box protein Pax-6 (Homo sapiens) (P26367 whole entry, looked up): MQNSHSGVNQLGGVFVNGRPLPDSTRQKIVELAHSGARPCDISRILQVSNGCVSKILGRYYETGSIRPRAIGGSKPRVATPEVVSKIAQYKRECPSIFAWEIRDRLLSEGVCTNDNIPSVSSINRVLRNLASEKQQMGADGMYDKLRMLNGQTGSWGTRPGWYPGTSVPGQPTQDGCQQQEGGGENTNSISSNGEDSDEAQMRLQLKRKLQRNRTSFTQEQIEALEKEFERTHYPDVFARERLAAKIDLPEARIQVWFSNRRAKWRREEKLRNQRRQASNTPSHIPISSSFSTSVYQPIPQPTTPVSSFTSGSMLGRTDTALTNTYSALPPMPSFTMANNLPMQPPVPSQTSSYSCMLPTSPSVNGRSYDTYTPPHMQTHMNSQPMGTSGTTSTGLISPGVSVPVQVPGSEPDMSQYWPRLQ
In short: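 Readout: reporter transcript fluorescence after RT-PCR and capillary electrophoresis. Cells: HepG2, transiently transfected with cis-regulated MRTUs. Exposure 24 h. Gain or loss of signal fitted bidirectionally relative to DMSO.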

[12] = ATG_PXRE_CIS: Attagene CIS-FACTORIAL HepG2 Assay for human Pregnane X Receptor Element (PXRE) (AID 2282957); settings: HepG2 Attagene CIS-FACTORIAL PXRE reporter, mRNA; actives raise or lower the signal
In short: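 Read-out: fluorescence of reporter-specific RT-PCR products resolved by capillary electrophoresis, fitted bidirectionally relative to DMSO. Human HepG2 liver cells carried transfected cis-promoter reporter units and were exposed to chemicals for 24 h.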

[13] = ATG_PPRE_CIS: Attagene CIS-FACTORIAL HepG2 Assay for human Peroxisome Proliferator-activated Response Element (PPRE) (AID 2282958); settings: HepG2 PPRE cis-element reporter, Attagene transcription factor profiling; actives raise or lower the signal
In short: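 HepG2, transient MRTU transfection (cis promoter elements, endogenous TFs). 24 h dosing. RNA → oligo(dT) RT → PCR → 6-FAM primer extension → HpaI digest → CE. Bidirectional fit vs DMSO.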

[14] = ATG_RORE_CIS: Attagene CIS-FACTORIAL HepG2 Assay for human RAR-related Orphan Receptor Element (RORE) (AID 2282959); settings: HepG2 Attagene cis-factorial RORE reporter, mRNA; actives raise or lower the signal
In short: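 Transient MRTU transfection of human HepG2 liver cells (FuGene 6); 24 h compound exposure; TriZol RNA, oligo(dT) RT, PCR, FAM labeling, HpaI cut, CE fragment analysis. DMSO = negative control/baseline.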

[15] = ATG_Sox_CIS: Attagene CIS-FACTORIAL HepG2 Assay for human SRY-box transcription factor (SOX) (AID 2282960); settings: HepG2 Attagene cis-factorial SOX reporter, mRNA; actives raise or lower the signal
In short: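 Endogenous factor activity in human liver HepG2 cells carrying transfected cis-regulated reporter units. RNA taken 24 h post-dose, reverse-transcribed, PCR-amplified and sized by capillary electrophoresis. Gain or loss of signal fitted relative to DMSO.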

[16] = target: Transcription factor Sp1 (Homo sapiens) (UniProt P08047); assay: ATG_Sp1_CIS: Attagene CIS-FACTORIAL HepG2 Assay for human Specificity Protein 1 (Sp1) (AID 2282961); settings: HepG2 Sp1 cis-reporter transcription, actives raise or lower the signal
Sequence of Transcription factor Sp1 (Homo sapiens) (P08047 whole entry, looked up): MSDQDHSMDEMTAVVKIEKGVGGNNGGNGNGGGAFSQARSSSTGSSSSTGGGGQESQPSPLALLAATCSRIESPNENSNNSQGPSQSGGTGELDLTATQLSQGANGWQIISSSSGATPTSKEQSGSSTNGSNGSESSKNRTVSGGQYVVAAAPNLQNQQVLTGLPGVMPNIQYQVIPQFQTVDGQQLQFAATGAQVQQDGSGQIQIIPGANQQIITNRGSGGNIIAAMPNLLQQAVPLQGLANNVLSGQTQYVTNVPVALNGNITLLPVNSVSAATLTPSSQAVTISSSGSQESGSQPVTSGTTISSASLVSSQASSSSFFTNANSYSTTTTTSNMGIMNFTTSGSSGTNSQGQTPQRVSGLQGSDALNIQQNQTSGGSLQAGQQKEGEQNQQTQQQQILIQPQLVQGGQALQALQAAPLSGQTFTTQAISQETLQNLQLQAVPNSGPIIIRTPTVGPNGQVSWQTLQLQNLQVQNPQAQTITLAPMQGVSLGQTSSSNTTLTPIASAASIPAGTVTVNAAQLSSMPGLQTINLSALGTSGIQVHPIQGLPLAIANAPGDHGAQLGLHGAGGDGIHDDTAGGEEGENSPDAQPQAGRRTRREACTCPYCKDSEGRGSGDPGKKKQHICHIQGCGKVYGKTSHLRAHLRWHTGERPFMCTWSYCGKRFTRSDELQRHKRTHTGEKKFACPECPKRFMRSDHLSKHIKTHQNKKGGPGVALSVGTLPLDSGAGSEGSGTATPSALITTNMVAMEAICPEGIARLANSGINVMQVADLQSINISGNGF
In short: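 Transient MRTU-transfected HepG2, 24 h compound exposure. Total RNA → oligo(dT) RT → PCR of reporter → 6-FAM primer extension → HpaI digest → CE. Endpoint fitted both directions vs DMSO.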

[17] = ATG_SREBP_CIS: Attagene CIS-FACTORIAL HepG2 Assay for human Sterol Regulatory Element Binding (SREBP) (AID 2282962); settings: HepG2 Attagene cis-factorial SREBP reporter, mRNA; actives raise or lower the signal
In short: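 Readout: fluorescent reporter-transcript peaks resolved by capillary electrophoresis after RT-PCR. Cells were human HepG2 carrying transfected cis-promoter reporter constructs, dosed for 24 h. Gain or loss of signal was fitted against DMSO controls.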

[18] = target: Signal transducer and activator of transcription 3 (Homo sapiens) (UniProt P40763); assay: ATG_STAT3_CIS: Attagene CIS-FACTORIAL HepG2 Assay for human Signal Transducer and Activator of Transcription 3 (STAT3) (AID 2282963); settings: HepG2, Attagene cis-factorial STAT3 reporter transcription; actives raise or lower the signal
Sequence of Signal transducer and activator of transcription 3 (Homo sapiens) (P40763 whole entry, looked up): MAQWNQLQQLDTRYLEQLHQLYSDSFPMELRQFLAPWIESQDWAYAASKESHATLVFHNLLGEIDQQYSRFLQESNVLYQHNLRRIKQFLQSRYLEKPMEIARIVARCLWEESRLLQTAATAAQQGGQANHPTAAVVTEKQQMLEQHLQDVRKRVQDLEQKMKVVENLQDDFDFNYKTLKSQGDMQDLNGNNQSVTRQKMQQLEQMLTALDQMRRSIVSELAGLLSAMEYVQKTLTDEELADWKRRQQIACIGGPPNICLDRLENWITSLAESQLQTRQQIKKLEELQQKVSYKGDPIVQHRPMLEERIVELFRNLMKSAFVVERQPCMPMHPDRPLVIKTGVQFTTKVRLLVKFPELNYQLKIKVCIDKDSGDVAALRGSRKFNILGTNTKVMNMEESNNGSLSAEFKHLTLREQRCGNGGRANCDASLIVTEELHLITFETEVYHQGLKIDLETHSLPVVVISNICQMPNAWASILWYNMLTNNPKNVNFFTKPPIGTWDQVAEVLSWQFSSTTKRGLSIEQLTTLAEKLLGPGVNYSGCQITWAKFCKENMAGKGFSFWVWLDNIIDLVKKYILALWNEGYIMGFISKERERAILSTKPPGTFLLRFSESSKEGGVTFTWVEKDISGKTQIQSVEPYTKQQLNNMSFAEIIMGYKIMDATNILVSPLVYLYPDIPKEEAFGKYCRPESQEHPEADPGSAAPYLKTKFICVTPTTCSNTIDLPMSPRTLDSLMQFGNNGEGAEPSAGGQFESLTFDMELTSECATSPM
In short: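 Readout is reporter transcript quantified by RT-PCR and capillary electrophoresis, with 6-FAM primer extension and HpaI digestion. Total RNA is taken 24 h after dosing transiently transfected HepG2 carrying cis-regulated reporter units. Bidirectional fit against DMSO.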

[19] = ATG_TA_CIS: Attagene CIS-FACTORIAL HepG2 Assay for human TA Basal Promoter (AID 2282964); settings: HepG2 Attagene CIS-factorial TA basal promoter reporter; actives raise or lower the signal
In short: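 Background-control readout: TA basal promoter reporter mRNA, fitted in both directions relative to DMSO. Measured by RT-PCR and capillary electrophoresis 24 hours after treating HepG2 human liver cells transiently carrying multiplexed cis-regulated reporter constructs.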

[20] = ATG_PBREM_CIS: Attagene CIS-FACTORIAL HepG2 Assay for human Phenobarbital-responsive Enhancer Module (PBREM) (AID 2282955); settings: HepG2 PBREM cis-reporter, Attagene multiplexed transcription; actives raise or lower the signal
In short: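 Endogenous transcription factors in human liver HepG2 cells drive a PBREM cis-element reporter, whose transcript level after 24 h treatment is quantified by RT-PCR with capillary electrophoresis; activity fitted in both directions against DMSO.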

Measured: AC50

COC(C=C(C)CCC=C(C)C)OC
inactive: [1] | [2] | [3] | [4] | [5] | [6] | [7] | [8] | [9] | [10] | [11] | [13] | [14] | [15] | [16] | [17] | [18] | [19]
active: [12] 21.7 µM

CCC(C)C(=O)OC (configuration not stated)
inactive: [1] | [2] | [3] | [4] | [5] | [6] | [7] | [8] | [9] | [10] | [11] | [12] | [13] | [14] | [15] | [16] | [17] | [18] | [19]

CC1=CP(=O)(c2ccccc2)CC1 (configuration not stated)
inactive: [1] | [2] | [3] | [4] | [5] | [6] | [7] | [8] | [9] | [10] | [11] | [13] | [14] | [15] | [16] | [17]
active: [12] 27.6 µM

CC1=C(O)C(=O)C(C)O1 (configuration not stated)
inactive: [1] | [2] | [3] | [4] | [5] | [6] | [7] | [8] | [9] | [10] | [20] | [11] | [12] | [14] | [15] | [16] | [17] | [19]

CCCCCCOc1ccc(N)cc1
active: [12] 26.8 µM
inactive: [1] | [2] | [3] | [4] | [5] | [6] | [7] | [8] | [9] | [10] | [20] | [11] | [14] | [16] | [17] | [18] | [19]

COC(=O)[C@H](Cc1ccccc1)NC(=O)[C@@H](N)CC(=O)O (H-Asp-Phe-OMe)
inactive: [1] | [2] | [3] | [4] | [5] | [6] | [7] | [8] | [10] | [11] | [13] | [14] | [15] | [16] | [17] | [18] | [19]

CC(C)(CO)COC(=O)C(C)(C)CO
inactive: [1] | [2] | [3] | [4] | [5] | [6] | [7] | [8] | [9] | [20] | [11] | [12] | [13] | [16] | [17] | [19]

CCCCC(C=O)CC (configuration not stated)
inactive: [1] | [2] | [3] | [4] | [5] | [6] | [7] | [8] | [10] | [11] | [12] | [13] | [14] | [15] | [16] | [17] | [18] | [19]
